hcDAF-12 act: activates DAF-12 receptor from parasite H. contortus; HEK293 hcDAF-12 lit1-tk-luc reporter, luminescence; 0% DMSO, 100% Δ7-dafachronic acid; activation, % at 6.8 µM; 1.4% of 370,000 active; AID 652067;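 active = activation above the mean of all tested compounds plus 3 SD, cut at about 5.5% in these data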
hgDAF-12 ag: activates the H. glycines DAF-12 receptor ligand-binding domain; activation, % at 6.8 µM; 1.8% of 370,000 active; HEK293 GAL4-hgDAF12 UAS-luciferase reporter, agonist luminescence; normalized to butyrate control;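 active = activation above a cutoff set at the mean of all screened compounds plus 3 SD, cut at about 10% in these data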
ssDAF12 agonist: activators of S. stercoralis DAF-12 nuclear receptor. HEK293 ssDAF-12/GRIP1 lit1-tk-luc reporter, luminescence; % of 3 µM dafachronic acid response. activation, % at 6.8 µM. 1% of 370,000 active;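 active = activation above the mean over all tested compounds plus 3 SD, cut at about 0.9% in these data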
DAX1 inh-1: inhibitors of human orphan nuclear receptor DAX1 (NR0B1). 0.99% of 340,000 active. HEK293 Gal4-DAX1 luciferase reporter, luminescence. inhibition, % at 6.75 µM. AID 504766;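 active = inhibition above the mean over all tested compounds plus 3 SD, cut at about 4.2% in these data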;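 note: inhibition shows as a rise in luminescence from relieved DAX1 repression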
Target sequence (P51843 207-470 limits assumed): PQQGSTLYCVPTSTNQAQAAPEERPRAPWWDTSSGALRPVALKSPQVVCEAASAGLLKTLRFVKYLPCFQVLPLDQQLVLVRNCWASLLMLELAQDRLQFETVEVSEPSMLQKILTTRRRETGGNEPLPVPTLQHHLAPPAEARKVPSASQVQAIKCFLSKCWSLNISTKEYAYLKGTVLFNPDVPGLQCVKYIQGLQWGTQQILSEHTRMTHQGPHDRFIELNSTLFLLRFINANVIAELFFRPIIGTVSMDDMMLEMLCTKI
DAX1 inh-2: blocks DAX1 repression of SF-1 activated StAR promoter; HEK293T StAR-luciferase reporter, SF-1/DAX-1 repression relief; inhibition, % at 6.8 µM; 1.1% of 370,000 active; AID 652010;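 active = inhibition above the mean over all tested compounds plus 3 SD, cut at about 3.6% in these data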;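 note: higher inhibition means more luminescence from relief of DAX-1 repression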
hgDAF12 conf: hgDAF-12 agonism, confirmation assay | HEK293 GAL4-hgDAF12 luciferase reporter, agonist mode; percent of butyrate response | shares compounds with hgDAF-12 ag | 80% of 3,300 active | activation, % at 6.8 µM | AID 743050;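 active = mean activation over triplicate wells above the hit cutoff derived from the earlier primary screen, cut at about 11% in these data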
LXR ag 2: activates human LXR-beta, counter-screen for DAF-12 agonists; 3,300 tested, under 10 active; shares compounds with hgDAF-12 ag; activation, % at 6.8 µM; HEK293 Gal4-LXR luciferase reporter, 24 h;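 active = mean activation of the triplicate above a set limit carried over from the primary screen, none filed active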
Of the large screens only hits and unclear results are named; the others gave an inactive call (follow-up assays come after a bar, where shown). Sampled rows, rich in hits. Any-hit rate of the full collection: about 4.1%.

Cc1ccc(-c2cc(C(=O)NCC3CCCO3)no2)cc1 (configuration not stated)	hgDAF-12 ag 14.3 | hgDAF12 conf 13.1 | LXR ag 2 inactive
COc1cccc(C(=O)Nc2ccccc2)c1	none
Cc1ccccc1Cn1cc(NC(=O)c2cc(-c3cccs3)on2)cn1	none
O=C(COc1ccc(F)cc1)c1ccc2c(c1)CCCC2	hgDAF-12 ag 13.7 | hgDAF12 conf 13.3 | LXR ag 2 inactive
O=C(Nc1ccc(N2CCCC2)c(Cl)c1)c1cccs1	hgDAF-12 ag 20, DAX1 inh-2 4.0 | hgDAF12 conf 19 | LXR ag 2 inactive
Cc1ccccc1Cn1cc(NC(=O)c2cc(-c3ccco3)on2)cn1	hgDAF-12 ag 39 | hgDAF12 conf inactive | LXR ag 2 inactive
C[C@@H]1COc2cc(Br)ccc2S(=O)(=O)N1Cc1cn(Cc2ccc(F)cc2)nn1	none (no result: DAX1 inh-1)
COc1ccc(C(=O)c2coc3ccc(O)cc23)cc1	hgDAF-12 ag 16 | hgDAF12 conf 20 | LXR ag 2 inactive
COc1ccc(C(=O)NCCC2=CCCCC2)cc1OC	none
CCCSc1nsc(NC(=O)CCC)n1	hgDAF-12 ag 19 | hgDAF12 conf 15 | LXR ag 2 inactive
CCC(=O)Nc1cccc(NC(=S)NC(=O)c2ccc(C)cc2)c1	hgDAF-12 ag 14, DAX1 inh-1 4.8, DAX1 inh-2 3.8 | hgDAF12 conf 16 | LXR ag 2 inactive
Cc1cccc(NC(=O)CN2C(=O)CCSc3ccccc32)c1C	none (no result: DAX1 inh-1)
C/C(CC(=O)NCc1ccc(Cl)cc1)=N\NC(=O)c1ccccc1F	hgDAF-12 ag 14, ssDAF12 agonist 1.5 | hgDAF12 conf inactive | LXR ag 2 inactive
COc1ccc(Cc2nc3ccccc3n2C)cc1	none
CC(C)N(C[C@@H]1CSCCS(=O)(=O)N1)C1CCCCC1	none (no result: DAX1 inh-1)
COc1cccc(NC(=O)Nc2ccc3nsnc3c2)c1	hgDAF-12 ag 14 | hgDAF12 conf 11 | LXR ag 2 inactive
CCC[C@H]1[C@@H](N)CC[C@@]23CCCN2C(=O)CCC[C@@H]13	none (no result: DAX1 inh-1, DAX1 inh-2)
N#Cc1ccc(C(=O)N2CCCC(c3cc(C(=O)NCc4cccnc4)no3)C2)cc1 (configuration not stated)	none (no result: DAX1 inh-1)
COC(=O)c1cc(C#N)c(N2CCN(C)CC2)nc1C	none
O=C(/C=C/c1ccccc1[N+](=O)[O-])NCc1ccc(Cl)cc1	none
Cc1cc(C(=O)CSc2nncn2C)c(C)n1-c1ccccc1	hgDAF-12 ag 15.8 | hgDAF12 conf 15.7 | LXR ag 2 inactive
CCn1cc(C(=O)NCCCN2CCC(C)CC2)c(=O)c2cc(S(=O)(=O)N3CCCC3)ccc21	none
CC(C)(C)c1cc(C(F)(F)F)n2ncc(-c3ccccc3)c2n1	none
CC(=O)c1cccc(-c2ccnc3c2CC(C(=O)Nc2ccc(F)c(Cl)c2)O3)c1 (configuration not stated)	none (no result: DAX1 inh-1)
CC(=O)Oc1ccc(C(=O)[C@H]2[C@H]3C(=O)N(c4ccc(C)cc4)C(=O)[C@H]3[C@@H]3C=CC=NN32)cc1	hcDAF-12 act 5.9, hgDAF-12 ag 16 | hgDAF12 conf inactive | LXR ag 2 inactive
Nc1c(C(=O)N/N=C/c2cccnc2)oc2nc(-c3ccccc3)cc(-c3ccco3)c12	none (no result: DAX1 inh-1)
COC(=O)[C@]12C[C@H](CC(=O)NCCCCc3ccccc3)C(=O)N(CCc3ccc(OC)c(OC)c3)C1=C[C@H](COCc1ccccc1)O[C@@H]2C	none (no result: DAX1 inh-1)
CC(=O)N1CCC(=NNC(=O)c2cccs2)CC1	hgDAF-12 ag 14, DAX1 inh-1 5.3, DAX1 inh-2 4.0 | hgDAF12 conf inactive | LXR ag 2 inactive
Cc1ccc(NC(=S)NNC(=O)c2nn(C)c(C)c2Cl)cc1	hgDAF-12 ag 15.8, DAX1 inh-1 6.5 | hgDAF12 conf inactive | LXR ag 2 inactive
COC(=O)C12CCCN1C1C(=O)N(Cc3ccc(C(N)=O)cc3)CC1C2 (configuration not stated)	none (no result: DAX1 inh-1)
Cc1c(C)n(C)c2ccc([N+](=O)[O-])cc12	none
Cc1c(C(=O)Nc2ccccc2F)cnn1-c1ccccc1	hgDAF-12 ag 14 | hgDAF12 conf 13 | LXR ag 2 inactive
CC(C)c1ccc(NC(=O)C2CCCCN2S(=O)(=O)c2ccccc2)cc1 (configuration not stated)	none
Cc1cccn2c(=O)c3cc(C(=O)N4CCN(Cc5ccccc5)CC4)sc3nc12	none
O=C(CNC(=O)c1cccs1)c1ccc(Br)cc1	hgDAF-12 ag 15 | hgDAF12 conf 14 | LXR ag 2 inactive
CCOC(=O)c1ccc(NC(=O)/C=C/c2cccs2)cc1	hgDAF-12 ag 18.6 | hgDAF12 conf inactive | LXR ag 2 inactive
N#CCC(=O)N/N=C\c1ccc(OC/C=C/c2ccccc2)cc1	none
O=C(COc1ccccc1Br)NC1CC1	none
O=C(NNC1CC(=O)N(c2ccccc2)C1=O)c1cccnc1 (configuration not stated)	none
O=C1c2ccccc2C2=Nc3ccccc3SC(c3cccc(F)c3)C12 (configuration not stated)	none
O=C(CSc1nnc(COc2ccc(Cl)cc2)n1Cc1ccco1)Nc1cccc2ccccc12	none (no result: DAX1 inh-1)
CCc1ccc(CN2CCC(n3nccc3NC(=O)c3ccccc3C)CC2)cc1	none
COc1ccccc1OCc1cc(-c2ccccc2)no1	hcDAF-12 act 5.7, hgDAF-12 ag 14.3, DAX1 inh-2 3.6 | hgDAF12 conf 11.3 | LXR ag 2 inactive
COc1ccc(OCCCSc2ncccn2)cc1	hgDAF-12 ag 13.8 | hgDAF12 conf 10.9 | LXR ag 2 inactive
CCCC(=O)Nc1nc2ccc(OCC)cc2s1	hgDAF-12 ag 17 | hgDAF12 conf 15 | LXR ag 2 inactive
COc1ccc(-c2csc(N=C(N)N)n2)cc1	hgDAF-12 ag 16 | hgDAF12 conf 11 | LXR ag 2 inactive
S=C(NCCc1ccc(Cl)cc1)NC1CC1	hgDAF-12 ag 16 | hgDAF12 conf inactive | LXR ag 2 inactive
COc1ccc(/C=C/C(=O)c2ccccc2)c(OC)c1	hgDAF-12 ag 14 | hgDAF12 conf 14 | LXR ag 2 inactive
Cn1c(N)c(C(=O)Nc2ccc3ccccc3c2)sc1=S	hgDAF-12 ag 15 | hgDAF12 conf 13 | LXR ag 2 inactive
